High-throughput results as filed in PubChem.
NR2F2 inh: blocks human COUP-TFII nuclear receptor. P24468. HEK293T NGFI-A luciferase reporter, luminescence. inhibition, % at 8.6 µM. 370,000 compounds, 0.7% hits. AID 686940;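 active = inhibition above a per-plate cutoff, mean inhibition of test wells between control levels plus 3 SD, cut at about 38% in these data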;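 also: cells cotransfected with COUP-TFII expression vector driving the NGFI-A reporter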
NCOA2 inhibitor: inhibits human steroid receptor coactivator 2 | AID 651957 | inhibition, % at 9 µM | Q15596 | HEK293 GAL4-SRC2 luciferase reporter, luminescence | 370,000 compounds, 0.17% hits;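 active = inhibition above the mean inhibition of all tested compounds plus 3 SD, set per campaign, cut at about 52% in these data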
NCOA1 inh: inhibitors of human steroid receptor coactivator 1 (SRC1); HEK293 GAL4-SRC1 luciferase reporter, luminescence; Q15788; 360,000 compounds, 0.12% hits; inhibition, % at 3.6 µM;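 active = inhibition above the campaign mean plus 3 SD, with each screening campaign given its own cutoff, cut at about 60% in these data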
NCOA3 inh: human NCOA3 inhibition | HEK293 GAL4-SRC3 luciferase reporter, luminescence | inhibition, % at 3.6 µM | 360,000 compounds, 0.17% hits;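 active = inhibition above a per-campaign cutoff, the mean of all compounds plus 3 SD, cut at about 60% in these data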;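 also: higher means less SRC3-driven luciferase light from the GAL4 reporter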
Gli-Sufu antag: antagonists of Gli-Sufu signaling; Sufu-KO-LIGHT fibroblasts, Gli luciferase reporter luminescence; inhibition, % at 5 µM; 340,000 compounds, 0.74% hits; AID 588413;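 active = inhibition above about 55%, limit read from the data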
NR5A2 inv ag: inverse agonists of human LRH-1 (NR5A2) | 360,000 compounds, 0.13% hits | inhibition, % at 3.6 µM | AID 602396 | O00482 | HEK293T StAR-luciferase reporter, LRH-1 transfected, 24 h;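 active = inhibition above the mean inhibition of all tested compounds plus 3 SD, cut at about 73% in these data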
Gli antag conf: Gli-SUFU antagonism confirmation, single concentration; 2,500 compounds, 40% hits; Sufu-KO-LIGHT cells, Gli luciferase reporter, luminescence; shares compounds with Gli-Sufu antag; AID 602428; inhibition, % at 5 µM;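 active = mean inhibition at 5 µM reaching about 45%, limit read from the data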
SufuKO cytotox: cytotoxicity counter-screen for Gli-SUFU antagonists | 2,500 compounds, 32% hits | cytotoxicity, % at 5 µM | Sufu-KO-LIGHT cells cytotoxicity, ATP luminescence | shares compounds with Gli-Sufu antag;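 active = mean cytotoxicity at 5 µM above about 25%, limit read from the data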;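 also: cells exposed to compound overnight for roughly 16 to 18 hours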
Wnt3a counter: counter-screen for Gli-SUFU antagonists: Wnt3a reporter inhibition. shares compounds with Gli-Sufu antag. Wnt-LIGHT cells, Wnt3a-driven luciferase reporter, luminescence. inhibition, % at 6.25 µM. 2,500 compounds, 20% hits. AID 651995;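 active = mean inhibition above about 25%, limit read from the data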
Each line names hits and unclear results; the compound was inactive in the other large screens (follow-up assays come after a bar, where shown). Rows were chosen to be rich in hits. Some 1.2% of all compounds tested hit in one or more screens of this group.

COc1ccc(S[C@]2(C(=O)N3CCN(C(C)=O)CC3)CC(=O)N[C@@H]2c2ccc(OC)cc2)cc1	none (no result: NCOA1 inh, NCOA3 inh, Gli-Sufu antag, NR5A2 inv ag)
CCCC1C(=O)Nc2ccccc2N1C(=O)c1cccc(C)c1 (stereo not drawn)	Gli-Sufu antag 71 | Gli antag conf inactive | SufuKO cytotox inactive | Wnt3a counter inactive
COC(=O)CCN1CCSCCS1(=O)=O	none (no result: NCOA1 inh, NCOA3 inh, Gli-Sufu antag, NR5A2 inv ag)
Nn1c(SCC(=O)NC2CCCCC2)nnc1-c1n[nH]c2c1CCC2	none (no result: NCOA1 inh, NCOA3 inh, Gli-Sufu antag, NR5A2 inv ag)
O=C(Cn1nnc(N2CCCCC2)n1)NN=Cc1ccccc1O	none (no result: NCOA1 inh, NCOA3 inh, Gli-Sufu antag, NR5A2 inv ag)
CCCN(C(=O)C1CCCN(c2ncnc3c2nc2n3CCCCC2)C1)c1ccccc1C (stereo not drawn)	none (no result: NCOA1 inh, NCOA3 inh, Gli-Sufu antag, NR5A2 inv ag)
CC(NC(=O)c1c(N)[nH]c(C(=O)c2ccc(Cl)cc2)c1-c1ccc(Br)cc1)c1cccc2ccccc12 (stereo not drawn)	none (no result: NCOA1 inh, NCOA3 inh, Gli-Sufu antag, NR5A2 inv ag)
COc1ccc(Cl)cc1C(=O)NNC(=O)CSc1nnc2ccccn12	none | Gli antag conf inactive | SufuKO cytotox inactive | Wnt3a counter inactive
CCN1CCN(CC(=O)c2c(C)n(C)c3ccc(OC)cc23)CC1	Gli-Sufu antag 62.5 | Gli antag conf inactive | SufuKO cytotox inactive | Wnt3a counter inactive
NCCc1nnc(SCc2ccc(F)cc2)o1	Gli-Sufu antag 68 | Gli antag conf inactive | SufuKO cytotox inactive | Wnt3a counter inactive
Oc1ccccc1N1CCN(C(=S)Nc2ccc(SC(F)F)cc2)CC1	Gli-Sufu antag 76 | Gli antag conf inactive | SufuKO cytotox inactive | Wnt3a counter inactive
Cc1sc2ncnc(NCc3ccccc3)c2c1C	none
CC1CCN(S(=O)(=O)c2ccc(NC(=O)Cc3ccccc3)cc2)CC1	Gli-Sufu antag 56 | Gli antag conf inactive | SufuKO cytotox inactive | Wnt3a counter inactive
CC(=O)N(C)C[C@@H]1OCc2ccccc2-c2c(n(C)c3ccccc23)C(=O)N([C@@H](C)CO)C[C@@H]1C	none (no result: NCOA1 inh, NCOA3 inh, Gli-Sufu antag, NR5A2 inv ag)
COCCNc1nc2c(c(=O)n(C)c(=O)n2C)n1Cc1cccc(C(F)(F)F)c1	Gli-Sufu antag 68 | Gli antag conf 71 | SufuKO cytotox 29 | Wnt3a counter 28
Clc1ccc(-c2cn(-c3ccccc3)c3[n+]2CCS3)cc1	Gli-Sufu antag 55.9 | Gli antag conf 56.5 | SufuKO cytotox inactive | Wnt3a counter inactive
CCN(CCCNC(=O)c1cc2c(-c3cccc(OC)c3)nn(C)c2s1)Cc1ccccc1	Gli-Sufu antag 59 | Gli antag conf inactive | SufuKO cytotox inactive | Wnt3a counter inactive
COc1ccc(CN(C)C(=O)[C@@H](Cc2ccccc2)NC(=O)[C@H]2O[C@@H](n3ccc(N)nc3=O)[C@H](O)[C@@H]2O)cc1OC	none (no result: NCOA1 inh, NCOA3 inh, Gli-Sufu antag, NR5A2 inv ag)
CCOC(=O)[C@]12CCCC=C1N(CCCOC)C(=O)[C@@H]2CC(=O)NCC12CC3CC(CC(C3)C1)C2	none (no result: NCOA1 inh, NCOA3 inh, Gli-Sufu antag, NR5A2 inv ag)
CCCCOCCCNC(=O)C[C@H]1C[C@@]2(C(=O)OC)C(=C[C@H](C(C)C)O[C@@H]2C2CC2)N(Cc2ccco2)C1=O	none (no result: NCOA1 inh, NCOA3 inh, Gli-Sufu antag, NR5A2 inv ag)
NC1=NC[C@H](Cc2ccc(O)cc2)N1CCc1cc(C(F)(F)F)cc(C(F)(F)F)c1	none
NS(=O)(=O)c1ccc(NC(=O)c2ccc(S(=O)(=O)N3CCc4ccccc43)cc2)cc1	none
CCc1nnc(N/N=C/c2ccc(N3CCC(C)CC3)c([N+](=O)[O-])c2)n1N	none
Cc1ccc(-c2cn(-c3ccc(OC(F)F)cc3)c3[n+]2CCCCC3)cc1	Gli-Sufu antag 83 | Gli antag conf 86 | SufuKO cytotox 41 | Wnt3a counter inactive
COc1ccc(NC(=O)C2Cc3c(-c4ccc(NC(C)=O)cc4)ccnc3O2)cc1OC (stereo not drawn)	none (no result: Gli-Sufu antag)
O=C(Nc1ccc(Nc2cccnc2)cc1)c1c[nH]c2ccccc12	none (no result: NCOA1 inh, NCOA3 inh, Gli-Sufu antag, NR5A2 inv ag)
Cc1ccc(NC(=O)OC2CC3CC2[C@H]2CCCCN2[C@H]3C)cc1 (stereo partly drawn)	none (no result: NCOA1 inh, NCOA3 inh, Gli-Sufu antag, NR5A2 inv ag)
O=C(CN(C(=O)CCC(=O)Nc1nccs1)c1cccc(C(F)(F)F)c1)NCC1CCCO1 (stereo not drawn)	Gli-Sufu antag 56 | Gli antag conf inactive | SufuKO cytotox 26 | Wnt3a counter inactive
O=C(NCCc1ccc(F)cc1)c1ccc2c(=O)n3c(nc2c1)CCC3	Gli-Sufu antag 96 | Gli antag conf inactive | SufuKO cytotox inactive | Wnt3a counter inactive
COc1ccc(C(=O)O/N=C(\N)c2ccccc2)cc1	none
COc1ccc(C(=O)C(c2ccccc2)N2CCOCC2)cc1 (stereo not drawn)	none
C/C=C/COC(=O)c1[nH]c2c(c1C)C(=O)CC(c1ccco1)C2 (stereo not drawn)	Gli-Sufu antag 56.2 | Gli antag conf 67.0 | SufuKO cytotox 60.1 | Wnt3a counter inactive
O=C(N/N=C/c1ccc(O)cc1)c1[nH]c2ccc(Br)cc2c1-c1ccccc1	Gli-Sufu antag 63 | Gli antag conf 63 | SufuKO cytotox 72 | Wnt3a counter inactive
CC[n+]1cccc(-c2nc3ccccc3s2)c1	none
CSc1ccc(S(=O)(=O)N2CCC(C(=O)Nc3cccnc3)CC2)cc1	Gli-Sufu antag 76 | Gli antag conf inactive | SufuKO cytotox inactive | Wnt3a counter inactive
COC(/C(=N/O)c1ccc(Cl)cc1)c1ccccc1 (stereo not drawn)	Gli-Sufu antag 64 | Gli antag conf 60 | SufuKO cytotox 30 | Wnt3a counter 34
CC(C)C[C@H]1COc2cc(N3CCCC3)ccc2S(=O)(=O)N1	none (no result: NCOA1 inh, NCOA3 inh, Gli-Sufu antag, NR5A2 inv ag)
O=C1CCc2cc(S(=O)(=O)N3CCN(c4ccccc4Cl)CC3)ccc2N1	none (no result: NCOA1 inh, NCOA3 inh, Gli-Sufu antag, NR5A2 inv ag)
NC(=S)N/N=C/c1ncc(C(F)(F)F)cc1Cl	none (no result: NR2F2 inh, NCOA2 inhibitor) | Gli antag conf 65 | SufuKO cytotox 28 | Wnt3a counter 44
CCOc1ccc(NC(=O)CCSc2nnc(C)s2)cc1	none | Gli antag conf inactive | SufuKO cytotox inactive | Wnt3a counter inactive
Cc1cc(C)cc(-n2ncc3c2CCCC3NC(=O)C2(C(N)=O)CC2)c1 (stereo not drawn)	none
O=C(NCC(c1ccco1)N1CCCC1)c1sc2ccccc2c1Cl (stereo not drawn)	none | Gli antag conf inactive | SufuKO cytotox inactive | Wnt3a counter inactive
CN[C@H]1C[C@H]2c3[nH]c4c(-c5cccc(C)c5)cccc4c3CCN2C[C@H]1[C@H](C)O	none (no result: NCOA1 inh, NCOA3 inh, Gli-Sufu antag, NR5A2 inv ag)
COc1cccc(O)c1CN1CCC(C(=O)Nc2ccc(Oc3cccnc3)cc2)CC1	none | Gli antag conf inactive | SufuKO cytotox inactive | Wnt3a counter inactive
COc1ccc(S(=O)(=O)Cc2ccc(C(=O)N3CCN(c4ccc(Cl)cc4)CC3)o2)cc1	none | Gli antag conf inactive | SufuKO cytotox inactive | Wnt3a counter inactive
